Compound activity: PubChem, National Center for Advancing Translational Sciences (NCATS)
HEK293 tox = cytotoxic compounds in HEK 293 cells. Potency, µM (top dose mostly 115 µM), without a hit: top-dose activity change, negative = cytotoxicity, usual class: inhibitors. AID 1345083. 94,000 compounds, 6.6% hits. HEK 293 viability, ATP luminescence (CellTiter-Glo), 48-72 h; note: nearly all actives have a fitted effect of over 60% in size
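Pintool-delivered compounds were incubated with HEK 293 cells (250 cells/well) at 37 degree Celsius for 48 or 72 hr. ATP-dependent luminescence (CellTiter-Glo) then reported remaining viable cells.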
Luciferase inh = inhibitors of firefly (Photinus pyralis) luciferase; P08659; purified P. pyralis luciferase, luminescence, biochemical; Potency, µM (top dose mostly 115 µM), most hits filed as inhibitors; 76,000 compounds, 2.5% hits; AID 1347043; note: nearly all actives have a fitted effect of over 65% in size
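Purified 10nM P. pyralis luciferase with 10uM D-luciferin and 10uM ATP in 50mM Tris acetate pH 7.5, 10mM Mg acetate, 0.01% Tween-20, 0.05% BSA. qHTS titration; luminescence read by CCD imager.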
NPR1 antag = antagonists of human natriuretic peptide receptor Npr1. P16066. HEK293 hNpr1 GloSensor cGMP, ANP-stimulated luminescence. Potency, µM (highest dose often 46.3 µM), without a hit: top-dose activity change, negative = inhibition, usual class: inhibitors. 76,000 compounds, 1.6% hits. AID 1347048; calls by dose curve; note: nearly all actives have a fitted effect of over 60% in size
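HEK293 cells stably expressing human Npr1 and cGMP GloSensor pGS-40F, loaded 2 h with 2% GloSensor reagent, given compound 30 min at room temperature. Luminescence read before and 20 min after 0.1 nM hNppA.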
GPT2 inhibitor = GPT2 alanine aminotransferase inhibition; Q8TD30; Recombinant GPT2, coupled pyruvate oxidase/HRP Amplex Red fluorescence; Potency, µM (top dose mostly 57.7 µM), for the others: top-dose activity change, negative = inhibition, hits mostly inhibitors; 100,000 compounds, 0.25% hits; AID 1671188; note: nearly all actives have a fitted effect of over 60% in size
Target sequence (Q8TD30 whole entry, looked up): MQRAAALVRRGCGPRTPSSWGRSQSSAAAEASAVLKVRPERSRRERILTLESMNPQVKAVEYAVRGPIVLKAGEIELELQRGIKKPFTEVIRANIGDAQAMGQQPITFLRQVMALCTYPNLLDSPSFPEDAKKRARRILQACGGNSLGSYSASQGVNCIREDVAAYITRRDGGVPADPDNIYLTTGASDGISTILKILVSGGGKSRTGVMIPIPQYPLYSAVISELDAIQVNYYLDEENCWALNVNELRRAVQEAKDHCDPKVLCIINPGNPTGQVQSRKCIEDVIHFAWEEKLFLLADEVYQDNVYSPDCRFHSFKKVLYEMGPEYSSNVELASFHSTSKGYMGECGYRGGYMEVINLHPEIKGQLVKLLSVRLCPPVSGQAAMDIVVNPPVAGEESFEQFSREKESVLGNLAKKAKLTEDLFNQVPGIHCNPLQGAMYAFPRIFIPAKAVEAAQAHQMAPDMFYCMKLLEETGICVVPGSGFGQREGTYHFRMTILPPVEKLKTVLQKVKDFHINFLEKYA
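Recombinant GPT2 (10ng/uL) with 250uM a-KG and 2mM L-alanine, 30 min at room temperature, in HEPES pH 7.5 buffer. Pyruvate detected by pyruvate oxidase/HRP/Amplex Red fluorescence after 30 min in the dark; AOA (50uM) as positive control.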
3T3 cytotox = cytotoxic compounds in NIH 3T3 cells. 94,000 compounds, 4.3% hits. AID 1345082. NIH 3T3 viability, CellTiter-Glo ATP luminescence, 48-72 h. Potency, µM (top dose mostly 96.7 µM), without a hit: at the top dose activity change, negative = cytotoxicity, hits mostly inhibitors; note: nearly all actives have a fitted effect of over 55% in size
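Cytotoxicity is measured as loss of cellular ATP: NIH 3T3 cells (400/well) are exposed to compound for 48 or 72 hr at 37 °C, then CellTiter-Glo luminescence is imaged after 10 min at room temperature.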
Active calls of the source: *; i = inactive; ? = inconclusive; . = not tested or not shown; ! = not active in a repeat; [ ] = remark or other dose. Compounds with a hit are over-represented: about 10% of the library has one in this group of screens. Unless noted, calls come from the whole dose curve; as a rule, active = well fitted curve in the direction sought with a large enough effect; inconclusive = small, poorly fitted or top-dose-only effect, or another doubt; inactive = no such curve, though single readings can be large; an effect the other way counts as inactive or inconclusive. % is set by controls: 0 for no effect and ±100 for the full control effect; potency is the fitted concentration of half-maximal effect.

SMILES | HEK293 tox | Luciferase inh | NPR1 antag | GPT2 inhibitor | 3T3 cytotox
CC(C)NC(=O)C[C@@H]1CCNC[C@@H]1Cc1cc(CC2CCCCC2)on1 | ? | i | -1%[70.6 µM] | i | 100µM*
CCNc1ccnc(NC2CCCc3c2cnn3-c2ccc(C)c(C)c2)n1 (stereo not drawn) | 40µM* | ? | 3% | -43% | 28µM*
COc1ccc(Nc2ccnc(N3CCC(C(=O)N4CCN(Cc5ccccc5)CC4)CC3)n2)cc1 | 32µM* | . | . | i | ?
Cc1ccc2c(n1)N(C)[C@H](CO)CCN(Cc1ccc(F)c(F)c1)C2 | ? | i | -3%[70.6 µM] | -17%[88.5 µM] | -26%[174 µM]
Cc1noc(C)c1[S+](=O)([O-])NC1CCN(Cc2cccc(-c3cccs3)c2)CC1 | 22µM*! | . | . | 4% | 40µM*!
Cc1ccc(C2Cn3nnc(C(=O)N4CCC(C(=O)NCc5ccccc5C)CC4)c3CO2)cc1 (stereo not drawn) | 17% | i | 3% | i | i
O=C([C@@H]1C[C@@H](O)[C@H](O)[C@@H]2NC(=S)N(c3ccc(Cl)cc3)[C@@H]21)N1CCCCC1 | -19%[172 µM] | 50µM* | 4%[70.6 µM] | -5%[88.5 µM] | -14%[138 µM]
C[C@](N)(Cc1ccc(O)c(O)c1)C(=O)O | . | . | . | 7.9µM* | .
CN1CCC(Cn2ccc3c(N4CCOCC4)nc(-c4cccc(N[S+](C)(=O)[O-])c4)cc32)CC1 | ? | i | 0% | i | ?
COCCN1CCCCCC(O)c2cc(C(=O)N3CCCCCC3)ccc21 (stereo not drawn) | ? | i | 4% | i | ?
O=C(Nc1ccc2c(c1)CN(Cc1ccc(Cl)cc1)C(=O)CO2)c1ccc(F)cc1F | 79µM* | i | -27% | i | ?
COc1ccc(-c2cc(N3CCC(NC(=O)c4ccc(Cl)cc4)CC3)n[nH]2)cc1 | 45µM* | i | ? | i | ?
COc1ccccc1C(=O)N1CCC2(CC1)CC(O)CCO2 (stereo not drawn) | 1% | . | . | i | -10%
O=C(c1nccc2ccccc12)N1CCc2c(nc(-c3ccccc3)[nH]c2=O)C1 | 25µM* | i | -4% | i | ?
CC1=NS(=O)(=O)N(C)C=C1C(=O)OCc1nc(-c2cccc(F)c2)no1 | ? | i | ? | i | -24%
COCCOC(=O)N1CCC(Oc2cnc3c(ccn3-c3cncnc3)c2)CC1 | ? | i | 7%[70.6 µM] | 1%[88.5 µM] | ?
Cc1ccc(-c2noc([C@@H]3Cc4nc[nH]c4CN3C(=O)NC(C)C)n2)cc1 | -4%[172 µM] | i | -4%[70.6 µM] | -23%[88.5 µM] | ?
CCOc1ccccc1CN1CCC2(CCN(C(C)=O)CC2)Oc2ccccc21 | ? | i | 11% | i | -29%
OCCC1CN(Cc2nc3ccccc3s2)CCN1Cc1ccc(F)c(F)c1 (stereo not drawn) | 79µM* | i | -30% | i | -23%
COc1cccc(CN2CC3(CCN(C)C3)c3cc(C(=O)NC4CCCCC4)ccc32)c1 (stereo not drawn) | 56µM* | i | -10%[70.6 µM] | i | 25µM*
CC(C)(C)CC(=O)NC[C@H]1OC[C@@H](NCc2ncc[nH]2)[C@@H]1O | i | i | 2%[70.6 µM] | -4%[88.5 µM] | 4%[138 µM]
O=C(Nc1ccccc1)N1CCN(c2nccc(Nc3ccccc3F)n2)CC1 | ? | . | . | i | 45µM*
COc1cccc(-c2cc3c(=O)n(CCNC(=O)c4ccccc4F)ccn3n2)c1 | ? | ? | -8% | -4% | -28%
CC(=O)Nc1ccc(CN2C(=O)OC3(CCN(Cc4ccc(C(C)C)cc4)CC3)C2(C)c2ccccc2)cc1 (stereo not drawn) | ? | i | -2% | 0% | 35µM*
Cc1ccc(NC(=O)c2ccc3nc(-c4ccncc4)oc3c2)cc1 | -10%[172 µM] | . | . | i | -16%[138 µM]
SMILES | HEK293 tox | Luciferase inh | NPR1 antag | GPT2 inhibitor | 3T3 cytotox
O=C(Cc1cccc(Cl)c1)NC1CCN(c2cc(-c3ccccc3)[nH]n2)CC1 | ? | i | -30% | i | 32µM*
COc1ccccc1-c1ccc(C(=O)N2CCC(C(=O)N3CCC(Cc4ccccc4)CC3)CC2)cc1 | ? | . | . | 4% | 22µM*
CNC(=O)C1CCCN(Cc2cccc(-c3ccc(F)cc3F)c2)C1 (stereo not drawn) | 63µM* | . | . | i | ?
COc1cc(OC)cc(C(=O)NC2CCN(c3cc(-c4ccc(F)cc4)[nH]n3)CC2)c1 | ? | i | -22% | -12% | 35µM*
COc1ccccc1-c1cc(NCc2cnccn2)c2onc(C)c2n1 | -11%[172 µM] | i | -1%[70.6 µM] | 1%[88.5 µM] | ?
Cn1cc(-c2ccccc2)c2nc(COc3ccc(Cl)cc3)cn2c1=O | ? | i | -21%[70.6 µM] | -8%[88.5 µM] | 50µM*
O=C(NCc1ccccc1F)C1CCc2nnc(C3CCN([S+](=O)([O-])c4ccccc4Cl)CC3)n21 (stereo not drawn) | -14% | . | . | i | -25%
CCC1Oc2ccc(NC(=O)C3CCCC3)cc2CN(Cc2ccccc2Cl)C1=O (stereo not drawn) | 79µM* | i | -5% | -16% | ?
CC1=C[C@@H](CN2CCN(c3ccccc3)CC2)[C@H](C(C)C)C[C@H]1Cc1nnc(-c2cncn2C)o1 | 35µM* | i | 0% | 2% | ?
CCN1c2cc(C(=O)Nc3ccc(C)c(F)c3)ccc2C(=O)N2CCCCCC21 (stereo not drawn) | ? | i | 0% | 3% | 40µM*
NCCCC(=O)N1CCC2(CC1)CN(C(=O)c1ccc(Cl)cc1)CCO2 | 3% | . | . | -3% | 32µM*
O[C@@H]1C[C@@H](c2nc(-c3ccc(F)cc3)no2)N(Cc2ccc(F)cc2)C1 | 100µM* | i | -5%[70.6 µM] | -2%[88.5 µM] | ?
COc1cccc(-c2cccc(CN3CCCC3C(=O)NC(C)C)c2)c1 (stereo not drawn) | ? | . | . | i | ?
COc1ccc(Cl)cc1-c1ccc2c(c1)C(=O)N1CCN(C(=O)C3CCCCC3)C[C@@H]1C(=O)N2 | ? | i | 2% | 3% | 45µM*
Cn1nc(C2CCCN(C(=O)Nc3ccc4c(c3)OCCO4)C2)n(C2CCCC2)c1=O (stereo not drawn) | 12% | 32µM* | -2% | 1% | 2%
COc1cccc(CC(=O)N2CCC3(CC2)OC(=O)N(Cc2ccccc2F)C3(C)c2ccccc2)c1 (stereo not drawn) | ? | i | -4% | 2% | 25µM*
Cc1cccc(CCNC(=O)c2coc(COc3cccc(F)c3F)n2)n1 | -21% | i | -16% | -11% | -27%
COc1cccc(-c2cn3cc(C(=O)N4CCN(C(C)=O)CC4)nc3s2)c1 | ? | . | . | i | ?
